The results in this text go back to PubChem BioAssay.

Experiment [1] concerns the target Nuclear receptor coactivator 3 (Homo sapiens) (UniProt Q9Y6Q9). Briefly: SRC3 coactivator transcriptional activity inhibitors, confirmation, cell-based, luminescence, quadruplicate (AID 588792;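 active = mean inhibition over 43.08%, the solvent-only control mean plus 3 SD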;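 also: 0% = DMSO treated cells and 100% = gossypol at 36 µM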). The settings on record: HEK293 GAL4-SRC3 luciferase reporter, at 3.6 µM, stronger effect = higher value.
Experiment [2] concerns transactivating tegument protein VP16 (Human herpesvirus 1), Gal4-VP16 luciferase reporter. Kind of experiment: VP16 transactivation inhibitors, counter-screen for SRC3 inhibitor project, cell-based, luminescence, high throughput (AID 588794; in the data active = inhibition above about 30%). The note with it: mammalian cells, VP16-driven luciferase reporter luminescence; at 3.6 µM; stronger effect = higher value. Background: Counterscreens check selectivity or assay interference.

Experiment [3] has as its target Nuclear receptor coactivator 1 (Homo sapiens) (UniProt Q15788). Kind of experiment: SRC1 coactivator transcriptional activity inhibitors, confirmation, cell-based, luminescence, quadruplicate (AID 588820;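 active = mean inhibition above 46.68%, the untreated control wells mean plus 3 SD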;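 also: 0% = DMSO wells and 100% = gossypol 36 µM treated wells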). The settings on record: HEK293 GAL4-SRC1 luciferase reporter, at 3.6 µM, stronger effect = higher value. For orientation: Reporter assays use an easily measured gene product as a stand-in for the process of interest.

The nature of experiment [4]: VP16 transactivation inhibitors, counter-screen for SRC1 inhibitor project, cell-based, luminescence, high throughput (AID 588824). The settings on record: cell-based VP16 transactivation luciferase luminescence; at 3.6 µM; stronger effect = higher value.
Experiment [5] concerns the target Nuclear receptor subfamily 5 group A member 2 (Homo sapiens) (UniProt O00482). Kind of experiment: LRH-1 (NR5A2) inverse agonists, retest, confirmation, cell-based, luminescence (AID 651613; in the data active = inhibition above about 42%;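 also: HEK293T cells co-transfected with LRH-1 and StAR promoter luciferase reporter; 0% = vehicle wells and 100% = parental cells lacking receptor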). The note with it: cell-based LRH-1 luciferase reporter, inverse agonism; at 3.6 µM; stronger effect = higher value.
Experiment [6] deals with Steroidogenic factor 1 (Homo sapiens) (UniProt Q13285). Briefly: SF1 (NR5A1) inverse agonists, counter-screen for LRH-1 inverse agonist project, cell-based, luminescence, high throughput (AID 651614; in the data active = inhibition above about 44%;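 also: cells cotransfected with StAR promoter reporter and SF1 expression vector; 0% = vehicle on cells with receptor and 100% = vehicle on cells lacking receptor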). The note with it: cell-based SF1 luciferase reporter, at 3.6 µM, stronger effect = higher value.
The subject of experiment [7] is transactivating tegument protein VP16 (Human herpesvirus 1). Briefly: VP16 transactivation reporter inhibitors, counter-screen for SRC2 inhibitor project, cell-based, luminescence, single concentration (AID 652007; in the data active = inhibition above about 36%). The note with it: cell-based VP16 transactivation luciferase reporter, at 8.9 µM, stronger effect = higher value.
Experiment [8] addresses Nuclear receptor coactivator 2 (Homo sapiens) (UniProt Q15596). Briefly: SRC2 coactivator transcriptional activity inhibitors, confirmation, cell-based, luminescence, HEK293, triplicate (AID 652008;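 active = mean inhibition above 46.5%, the solvent-only control mean plus 3 SD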;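 also: 0% = DMSO-treated cells and 100% = Gossypol at 36 µM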). The settings on record: HEK293 GAL4-SRC2 luciferase reporter, at 8.9 µM, stronger effect = higher value.
The nature of experiment [9]: StAR promoter reporter inhibitors, counter-screen for LRH-1 inverse agonist project, cell-based, luminescence, high throughput (AID 651611; in the data active = inhibition above about 28%). The settings on record: StAR promoter luciferase reporter counterscreen, at 3.6 µM, stronger effect = higher value.
The nature of experiment [10]: VP16 transactivation reporter inhibitors, counter-screen for LRH-1 inverse agonist project, cell-based, luminescence, high throughput (AID 651615; in the data active = inhibition above about 33%). The settings on record: Gal4-VP16 luciferase reporter cells, at 3.6 µM, stronger effect = higher value.
Experiment [11] can be described thus: Gal4-VP16 luciferase reporter inhibitors, counter-screen for COUP-TFII antagonist project, cell-based, luminescence, HEK293 (AID 687007; in the data active = inhibition above about 13%). The settings on record: at 8.5 µM, stronger effect = higher value.
In experiment [12] the target is COUP transcription factor 2 (Homo sapiens) (UniProt P24468). Kind of experiment: NR2F2 transcriptional activity inhibitors, confirmation, cell-based, luciferase reporter, HEK293, triplicate (AID 687008;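 active = mean inhibition over three repeats above a set limit taken from the earlier primary screen, cut at about 38% in these data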;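 also: 100% = cells given the luciferase reporter alone without the COUP-TF2 vector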). The note with it: HEK293 NGFI-A luciferase reporter, luminescence; at 8.5 µM; stronger effect = higher value.

Unmarked numbers belong to inactive results. The list shows a part of the results. Active and inactive are the calls of the source. Rule as the data show it, unless noted: active = inhibition above about 25%; inactive = the rest.

Nuclear receptor coactivator 3 (Homo sapiens), sequence (Q9Y6Q9 whole entry, looked up, the tested form may be a part): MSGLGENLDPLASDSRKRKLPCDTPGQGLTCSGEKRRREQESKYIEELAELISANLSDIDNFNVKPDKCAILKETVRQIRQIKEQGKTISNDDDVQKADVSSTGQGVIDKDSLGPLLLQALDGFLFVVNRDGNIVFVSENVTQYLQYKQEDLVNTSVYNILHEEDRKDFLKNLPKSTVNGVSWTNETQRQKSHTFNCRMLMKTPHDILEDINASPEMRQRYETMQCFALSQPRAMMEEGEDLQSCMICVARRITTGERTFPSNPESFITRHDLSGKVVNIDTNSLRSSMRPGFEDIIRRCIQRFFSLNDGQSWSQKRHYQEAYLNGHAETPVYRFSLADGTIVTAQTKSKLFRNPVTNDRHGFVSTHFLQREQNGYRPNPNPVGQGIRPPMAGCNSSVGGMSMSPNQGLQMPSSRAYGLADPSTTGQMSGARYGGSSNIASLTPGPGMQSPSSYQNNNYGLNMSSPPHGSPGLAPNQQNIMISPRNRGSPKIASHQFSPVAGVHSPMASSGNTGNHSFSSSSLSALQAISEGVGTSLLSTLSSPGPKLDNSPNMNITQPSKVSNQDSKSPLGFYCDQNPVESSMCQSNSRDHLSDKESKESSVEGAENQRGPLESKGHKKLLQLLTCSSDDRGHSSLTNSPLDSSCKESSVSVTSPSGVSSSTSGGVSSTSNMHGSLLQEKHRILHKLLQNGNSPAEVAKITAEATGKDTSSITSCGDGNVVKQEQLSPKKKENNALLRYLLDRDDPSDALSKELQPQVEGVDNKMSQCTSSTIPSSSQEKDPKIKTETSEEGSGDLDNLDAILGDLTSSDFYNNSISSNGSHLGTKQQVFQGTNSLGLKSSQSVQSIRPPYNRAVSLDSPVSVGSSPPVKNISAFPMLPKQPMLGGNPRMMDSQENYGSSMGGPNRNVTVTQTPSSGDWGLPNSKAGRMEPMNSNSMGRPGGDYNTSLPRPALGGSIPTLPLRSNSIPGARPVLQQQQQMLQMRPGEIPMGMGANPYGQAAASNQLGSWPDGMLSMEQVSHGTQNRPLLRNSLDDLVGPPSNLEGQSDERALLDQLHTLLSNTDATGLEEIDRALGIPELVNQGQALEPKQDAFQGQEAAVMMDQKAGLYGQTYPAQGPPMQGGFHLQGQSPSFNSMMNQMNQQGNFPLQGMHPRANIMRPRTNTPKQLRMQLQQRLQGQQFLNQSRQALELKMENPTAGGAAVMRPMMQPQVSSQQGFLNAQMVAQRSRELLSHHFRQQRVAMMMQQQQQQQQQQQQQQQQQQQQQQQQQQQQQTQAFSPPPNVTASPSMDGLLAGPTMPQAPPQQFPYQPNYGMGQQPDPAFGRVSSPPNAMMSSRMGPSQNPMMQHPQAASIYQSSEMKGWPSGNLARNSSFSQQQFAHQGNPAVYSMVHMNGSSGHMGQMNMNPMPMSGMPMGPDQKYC
Nuclear receptor coactivator 2 (Homo sapiens), sequence (Q15596 whole entry, looked up, the tested form may be a part): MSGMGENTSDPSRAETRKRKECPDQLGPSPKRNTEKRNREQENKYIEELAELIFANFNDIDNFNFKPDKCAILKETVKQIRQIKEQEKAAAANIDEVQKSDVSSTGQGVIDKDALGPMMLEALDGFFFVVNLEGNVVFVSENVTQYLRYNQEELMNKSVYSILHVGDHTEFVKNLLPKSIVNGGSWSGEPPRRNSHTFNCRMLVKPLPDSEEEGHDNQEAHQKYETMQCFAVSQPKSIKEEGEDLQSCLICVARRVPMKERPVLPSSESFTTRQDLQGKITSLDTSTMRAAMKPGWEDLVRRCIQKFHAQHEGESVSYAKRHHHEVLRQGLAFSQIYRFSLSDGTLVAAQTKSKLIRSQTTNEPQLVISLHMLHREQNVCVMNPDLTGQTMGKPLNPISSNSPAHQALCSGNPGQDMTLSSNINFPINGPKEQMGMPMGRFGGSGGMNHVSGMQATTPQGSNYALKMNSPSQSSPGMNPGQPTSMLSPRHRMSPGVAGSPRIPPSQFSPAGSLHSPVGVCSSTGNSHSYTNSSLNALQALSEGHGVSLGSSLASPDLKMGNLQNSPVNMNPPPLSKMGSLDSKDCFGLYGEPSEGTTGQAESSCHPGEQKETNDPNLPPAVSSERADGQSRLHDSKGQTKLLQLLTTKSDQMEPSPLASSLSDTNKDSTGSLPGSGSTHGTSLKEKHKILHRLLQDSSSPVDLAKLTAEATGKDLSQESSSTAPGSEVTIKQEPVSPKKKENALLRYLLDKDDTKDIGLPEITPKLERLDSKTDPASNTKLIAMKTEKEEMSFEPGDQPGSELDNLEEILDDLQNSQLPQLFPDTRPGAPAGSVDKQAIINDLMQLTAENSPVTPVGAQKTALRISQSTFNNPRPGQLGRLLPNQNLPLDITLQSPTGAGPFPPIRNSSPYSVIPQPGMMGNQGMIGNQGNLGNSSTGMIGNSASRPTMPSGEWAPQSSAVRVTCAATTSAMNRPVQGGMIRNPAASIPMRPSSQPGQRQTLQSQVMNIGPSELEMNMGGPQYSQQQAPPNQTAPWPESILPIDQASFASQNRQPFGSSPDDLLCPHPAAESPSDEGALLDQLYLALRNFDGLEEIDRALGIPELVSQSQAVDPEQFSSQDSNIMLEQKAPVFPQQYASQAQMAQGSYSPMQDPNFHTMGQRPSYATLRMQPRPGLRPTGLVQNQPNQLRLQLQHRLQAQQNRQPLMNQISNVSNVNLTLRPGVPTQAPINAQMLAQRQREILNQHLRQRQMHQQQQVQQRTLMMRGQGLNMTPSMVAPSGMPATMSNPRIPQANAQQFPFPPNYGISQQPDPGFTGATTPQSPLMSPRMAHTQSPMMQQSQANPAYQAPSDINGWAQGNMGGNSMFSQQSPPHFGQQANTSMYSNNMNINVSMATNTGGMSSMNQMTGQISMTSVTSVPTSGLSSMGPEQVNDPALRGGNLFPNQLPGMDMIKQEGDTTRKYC
Nuclear receptor coactivator 1 (Homo sapiens), sequence (Q15788 whole entry, looked up, the tested form may be a part): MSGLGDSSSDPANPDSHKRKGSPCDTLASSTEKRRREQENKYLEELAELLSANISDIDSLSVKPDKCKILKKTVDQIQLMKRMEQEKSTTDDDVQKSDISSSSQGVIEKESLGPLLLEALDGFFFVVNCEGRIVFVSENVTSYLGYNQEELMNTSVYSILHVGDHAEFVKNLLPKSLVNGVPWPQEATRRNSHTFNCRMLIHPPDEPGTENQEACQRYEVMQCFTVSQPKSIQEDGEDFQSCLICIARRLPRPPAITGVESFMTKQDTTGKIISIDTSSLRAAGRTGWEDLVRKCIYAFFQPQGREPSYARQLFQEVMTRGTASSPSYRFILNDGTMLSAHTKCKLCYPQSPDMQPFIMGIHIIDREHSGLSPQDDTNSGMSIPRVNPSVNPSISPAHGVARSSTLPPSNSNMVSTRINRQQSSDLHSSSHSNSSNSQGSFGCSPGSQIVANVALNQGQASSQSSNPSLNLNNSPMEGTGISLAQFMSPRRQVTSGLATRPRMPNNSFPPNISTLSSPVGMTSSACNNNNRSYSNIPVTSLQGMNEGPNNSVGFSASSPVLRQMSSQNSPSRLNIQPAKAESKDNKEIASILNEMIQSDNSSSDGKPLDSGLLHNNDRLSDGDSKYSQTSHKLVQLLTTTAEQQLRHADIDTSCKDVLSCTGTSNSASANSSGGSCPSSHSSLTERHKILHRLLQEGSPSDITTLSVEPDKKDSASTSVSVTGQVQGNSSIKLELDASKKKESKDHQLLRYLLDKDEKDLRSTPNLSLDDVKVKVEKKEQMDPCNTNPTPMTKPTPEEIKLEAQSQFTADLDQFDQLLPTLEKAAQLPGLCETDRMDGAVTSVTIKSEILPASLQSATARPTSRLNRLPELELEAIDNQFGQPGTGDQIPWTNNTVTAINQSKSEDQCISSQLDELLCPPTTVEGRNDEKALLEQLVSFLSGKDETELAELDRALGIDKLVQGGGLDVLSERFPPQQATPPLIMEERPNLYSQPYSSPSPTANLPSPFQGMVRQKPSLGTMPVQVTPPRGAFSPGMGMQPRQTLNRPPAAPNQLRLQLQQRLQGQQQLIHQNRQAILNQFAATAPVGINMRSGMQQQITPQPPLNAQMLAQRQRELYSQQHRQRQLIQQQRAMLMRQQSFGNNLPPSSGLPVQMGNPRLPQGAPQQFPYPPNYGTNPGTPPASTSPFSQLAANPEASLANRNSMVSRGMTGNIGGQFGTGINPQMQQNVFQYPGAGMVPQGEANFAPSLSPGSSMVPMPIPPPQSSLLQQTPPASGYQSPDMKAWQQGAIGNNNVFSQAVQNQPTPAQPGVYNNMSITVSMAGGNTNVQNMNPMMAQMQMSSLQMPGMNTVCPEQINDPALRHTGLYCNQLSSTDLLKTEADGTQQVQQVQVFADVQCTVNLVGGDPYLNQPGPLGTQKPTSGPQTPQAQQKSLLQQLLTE
Steroidogenic factor 1 (Homo sapiens), sequence (Q13285 whole entry, looked up): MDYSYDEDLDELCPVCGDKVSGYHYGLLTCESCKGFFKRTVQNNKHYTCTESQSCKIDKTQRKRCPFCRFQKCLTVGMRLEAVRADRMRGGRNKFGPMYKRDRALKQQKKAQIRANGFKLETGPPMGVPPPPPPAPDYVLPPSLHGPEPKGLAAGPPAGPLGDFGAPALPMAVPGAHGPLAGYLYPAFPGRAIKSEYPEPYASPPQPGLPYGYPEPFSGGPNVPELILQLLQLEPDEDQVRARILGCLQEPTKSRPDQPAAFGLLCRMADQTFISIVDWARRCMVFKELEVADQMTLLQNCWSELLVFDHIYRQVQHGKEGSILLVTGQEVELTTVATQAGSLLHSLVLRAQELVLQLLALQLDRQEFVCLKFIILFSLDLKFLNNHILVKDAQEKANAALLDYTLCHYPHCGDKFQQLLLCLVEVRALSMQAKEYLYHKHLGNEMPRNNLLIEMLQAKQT

Take `COc1ccc(CC2C(=O)NC(C)C(=O)N(C)C3C(=O)N(C)C(Cc4ccc(O)c(c4)Oc4ccc(cc4)C3O)C(=O)NC(C)C(=O)NC(C)C(=O)N2C)cc1` (stereo unspecified): the inhibition (usually the drop in the measured response relative to a control, in per cent) in experiment [1] is 98.6% (active); in [2], 96.7% (active); in experiment [3], 94.8% (active); in experiment [4], 95.5% (active); in experiment [5], 111% (active); in experiment [6], 98.8% (active). Also, the inhibition in experiment [7] was 80.4% (active); in experiment [8], 77.1% (active).

On to `COc1ccc(CC2NCC(O)C2OC(C)=O)cc1` (stereo unspecified), for which the inhibition in [1] is 98.6% (active); in experiment [2] it was 96.7% (active); in experiment [3], 96.2% (active); in experiment [4] it was 96.6% (active); in experiment [9] it was 96.6% (active); in experiment [5], 111% (active). The inhibition in experiment [6] is 98.3% (active); in [10], 96.1% (active); in experiment [7], 84.6% (active); in experiment [8] it was 82.5% (active).

With `CC12CCC3C(CCC4(O)CC(O)CCC34C=NO)C1(O)CCC2C1=COC(=O)C1` (stereo unspecified), the inhibition is 94.5% (active) in [1]; 84.4% (active) in [2]; 61.1% (active) in experiment [3]; 82.2% (active) in [4]; 96.3% (active) in [9]; 110% (active) in experiment [5]. Moreover, the inhibition in experiment [6] is 98.2% (active); in [10] it was 89.2% (active); in experiment [7], 54.3% (active); in experiment [8], 29.4%.

Regarding `COc1ccc2c(c1)[nH]c1c(C)nccc12`, the inhibition in experiment [1] is 79% (active); in [2], 48.6% (active); in experiment [3], 63.4% (active); in experiment [4], 51.4% (active); in experiment [7] it was 9.1%; in [8] it was 42.9%.

For `Nc1ncnc2c1ccn2[C@@H]1O[C@H](CO)[C@@H](O)[C@H]1O`, the inhibition is 93.6% (active) in [1]; 89.5% (active) in [2]; 53.4% (active) in [3]; 86.8% (active) in experiment [4]; 90.9% (active) in experiment [9]; 107% (active) in experiment [5]. The inhibition in [6] is 94.2% (active); in experiment [10], 93.6% (active); in experiment [7], 55.5% (active); in [8] it was 58.3% (active).

As for `C[C@]12CC[C@H](O)C[C@H]1CC[C@@H]1C2CC[C@]2(C)[C@@H](C3=CC(=O)OC3)[C@@H](O)C[C@]12O` (stereo partly specified), the inhibition in [1] was 75.3% (active); in experiment [2], 21.1%; in [3], -39%; in experiment [4], 12.7%; in experiment [9] it was 87.1% (active); in experiment [5], 90.4% (active). In addition, the inhibition was 69.9% (active) in [6], 40.9% (active) in [10], -16.6% in [11] and 30.9% in experiment [12].

As for `C[C@@H]1O[C@@H](O[C@@H]2C=C3CCC4C(CC[C@]5(C)[C@@H](c6ccc(=O)oc6)CC[C@]45O)[C@@]3(C)CC2)[C@H](O)[C@H](O)[C@H]1O` (stereo partly specified), the inhibition was 97.5% (active) in [1]; 90.9% (active) in experiment [2]; 84.9% (active) in [3]; 89.9% (active) in experiment [4]; 97% (active) in experiment [9]; 110% (active) in [5]. In addition, the inhibition in [6] is 98.9% (active); in experiment [10] it was 96.5% (active); in [7], 74.1% (active); in [8], 60.1% (active).

On to `O=C(c1ccccc1)C(CN1CCCC1)c1ccccc1` (stereo unspecified), for which the inhibition in [1] is 19.4%; in experiment [2], 33.5% (active); in experiment [3], 10.9%; in experiment [4], 39.2% (active); in experiment [7], 27%; in [8] it was 68.3% (active).

With `CCCCN=C[C@]12CCC(O)CC1(O)CCC1[C@@H]2CC[C@]2(C)[C@H](C3C=CC(=O)O3)CCC12O` (stereo partly specified), the inhibition in experiment [1] was 94% (active); in experiment [2], 75.5% (active); in experiment [3] it was 42%; in [4], 75% (active); in [9], 97% (active); in experiment [5] it was 110% (active). Further, the inhibition in experiment [6] was 98.5% (active); in [10], 85.2% (active); in [7] it was 69.6% (active); in experiment [8], 20.9%.

In the case of `COc1ccc(C[C@H]2NC[C@H](O)[C@H]2OC(C)=O)cc1`, the inhibition in [1] is 98.9% (active); in experiment [2] it was 97.4% (active); in [3], 96% (active); in experiment [4], 96.7% (active); in experiment [9], 94.4% (active); in experiment [5], 110% (active). Further, the inhibition was 97.7% (active) in [6], 95.9% (active) in experiment [10], 79.2% (active) in experiment [7] and 78.6% (active) in experiment [8].

As for `COC1C(O)C(C)OC(OC2CCC3(C=O)C(CCC4C3CCC3(C)C(C5=CC(=O)OC5)CCC43O)C2)C1O` (stereo unspecified), the inhibition in experiment [1] is 96.8% (active); in experiment [2], 89.2% (active); in experiment [3], 81.5% (active); in experiment [4], 88.7% (active); in experiment [9], 93.6% (active); in [5], 110% (active). Besides, the inhibition in [6] was 97.2% (active); in [10] it was 93% (active); in [11] it was 51% (active); in [12], 76.3% (active).

Take `CN1CCN(c2cc(N3CCCCCC3)c(F)cc2[N+](=O)[O-])CC1`: the inhibition in experiment [3] is -15.1%; in [4], -7.21%.

Turning to `COc1ccc(-n2nnnc2C(c2cccs2)N2CCC(n3c(=O)[nH]c4ccccc43)CC2)cc1` (stereo unspecified), the inhibition in experiment [3] was -25.6%; in experiment [4], -13.5%.

As to `COC(=O)C1=C(c2ccc(-c3ccccc3)c(F)c2)C[C@@H]2CC[C@H]1N2C(=O)N1CCCCC1`, the inhibition in experiment [1] is 18.3%; in experiment [2] it was 39% (active); in experiment [7], 19.5%; in experiment [8] it was 35.4%.

Regarding `COC(=O)c1ccc(NC(=O)CSc2nc3ccc(N4C(=O)C5C6C=CC(C6)C5C4=O)cc3s2)cc1` (stereo unspecified), the inhibition was -22.8% in experiment [1], -0.23% in [2], 24.8% in experiment [7] and -3.51% in experiment [8].

In the case of `CCCCn1nnnc1C(CCSC)N1CCC(n2c(=O)[nH]c3ccccc32)CC1` (stereo unspecified), the inhibition in experiment [3] was -63.4%; in experiment [4] it was 6.98%.

For `COC(=O)C[C@]1(C(=O)OC)CN(C#N)N(c2ccc(Cl)cc2)C12c1ccccc1-c1ccccc12`, the inhibition in [1] is 17.7%; in experiment [2], 63.2% (active); in experiment [9], 34.7% (active); in experiment [5], 61.1% (active); in experiment [6] it was 58.2% (active); in experiment [10], 69.2% (active).

Turning to `COc1ccc(-n2nnnc2C(c2ccccc2)N2CCC(n3c(=O)[nH]c4ccccc43)CC2)cc1` (stereo unspecified), the inhibition was -22.4% in [3] and 5.11% in experiment [4].

For `COc1cc2nc(CN3CC=C(c4ccccc4)CC3)[nH]c(=O)c2cc1OC`, the inhibition in experiment [1] is 37.9%; in experiment [2] it was 39.7% (active); in experiment [9] it was 72.7% (active); in experiment [5], 97.1% (active); in experiment [6] it was 77.1% (active); in [10], 73.8% (active). The values for the inhibition in experiment [7] and in experiment [8] were -4.49% and 24.4%, respectively.

In the case of `CC(C)CNc1c2c(nc3ccccc13)CCC2`, the inhibition in experiment [3] was 7.81%; in experiment [4], 17.3%.

For `COc1cccc2cc(-c3cc(=O)oc4ccc(OC(=O)N(C)C)cc34)oc12`, the values for the inhibition in [3] and in experiment [4] were -17.6% and -14.6%, respectively.

As to `CCCOC(=O)c1ccc(-[n+]2c(-c3ccccc3)cc(-c3ccccc3)cc2-c2ccccc2)cc1`, the inhibition is 44.1% (active) in experiment [1]; 65.5% (active) in experiment [2]; 64.9% (active) in experiment [9]; 110% (active) in experiment [5]; 88.8% (active) in [6]; 96.6% (active) in experiment [10]. Besides, the inhibition was 31.1% in experiment [7] and 31.8% in experiment [8].

Consider `COc1ccc(-n2nnnc2C(c2cccc(OC)c2OC)N2CCC(n3c(=O)[nH]c4ccccc43)CC2)cc1` (stereo unspecified), for which the inhibition in [3] is -18.7%; in experiment [4], 3.33%.

For the compound `O=c1[nH]c2ccccc2n1C1CCN(C(c2cc3ccccc3o2)c2nnnn2-c2ccc3c(c2)OCCO3)CC1` (stereo unspecified), the results for the inhibition in experiment [3] and in [4] were -27.1% and 8.97%, respectively.
